# Out of some 69,000 compounds screened, about 8,600 (12%) showed an effect of 50% or more. The sample as a whole holds a higher share of strong results than the screen did.
# Test system: Plasmodium berghei
# Experiment: Screen against P. berghei liver stage (PbLuc), transformed with Luciferase, at 10uM
# Assay type: functional, HepG2
# Conditions: tested at 10 uM
row,Compound,INHIBITION [%]
1,COc1ccc(Oc2cc(CN)ccn2)cc1,62.4
2,O=c1n(CCNCc2ccc3ccccc3c2)nc2ccccn12,-23.4
3,CCCC(=O)NCC(Cc1cccc(F)c1)N1CCCC1=O (configuration not stated),8.31
4,CC(C)N(C)C(=O)c1ccc(CNc2ncc(C#N)cc2Cl)cc1,44.5
5,O=C(NCC(O)c1ccc(F)cc1F)c1ccccc1F (configuration not stated),-57.9
6,Cc1cnccc1N1CCN(c2nccc(CCC(F)(F)F)n2)CC1,83.2
7,CN(Cc1cccnc1)[C@@H]1CN(Cc2nccn2C)[C@@H]2CCCO[C@H]12,-27
8,N#CCCN1CCN(S(=O)(=O)c2ccc(Cl)s2)CC1,42
9,CC(CC(=O)Nc1ncn(CC(=O)NCc2ccccc2)n1)C1CC1 (configuration not stated),38.8
10,Cc1ccc(N2CC[C@H]3OCC[C@@]3(C(=O)NC(C)C)C2)nn1,35.1
11,Cc1c2ncn(CC(=O)NC(C)C)c(=O)c2nn1C,48.5
12,CNC(=O)CNC(=O)c1ccc(-c2scnc2C)nc1,-89.4
13,O=C(CCc1ccccc1)C1CCCN(C(=O)c2cncc(Cl)c2)C1 (configuration not stated),42.5
14,O=C(c1cccnc1N1CCOCC1)N1CCCC(n2cccn2)C1 (configuration not stated),-62.365
15,Cc1ncc(CN2CCC(c3ccnn3C)CC2)n1-c1ccccc1,77.2
16,Cn1cncc1CN1CCOC(Cc2ccccc2)C1 (configuration not stated),-54.1
17,O=C1CCC2(CCC(NC3CCOC3)CC2)N1Cc1ccncc1 (configuration not stated),3.81
18,CN1[C@H](CO)C[C@H](CNCc2ccc(CO)o2)[C@@H]1c1ccccc1F,28.7
19,CN1C(=O)CCC12CCC(NCc1ccsc1)CC2 (configuration not stated),8.74
20,CCCS(=O)(=O)N1CCc2nc(N3CCOCC3)nc(N(C)C)c2C1,43.8
21,CC1(c2ccccc2)CCCN(Cc2cncn2C2CC2)C1 (configuration not stated),50.7
22,O=C(c1cc(C2CC2)[nH]n1)N1CCN(Cc2ccsc2)CC1,36.4

row,Compound,INHIBITION [%]
1,CC(=O)NC1CCCN(Cc2ccc(-n3ccnc3)cc2)C1 (configuration not stated),65.6
2,O=C(Nc1cccnc1N1CCSCC1)c1ccc2c(c1)CCC2,38.6
3,CC(C)=CCN1CCN(Cc2cc(C)n[nH]2)CC1CCO (configuration not stated),26.6
4,CCc1ccc(CN2CCC3(CC2)CC(N2CCN(C)CC2)CO3)cc1 (configuration not stated),45.5
5,CN1CCN(C(=O)c2cc3sccc3n2Cc2ccc(Cl)cc2)CC1,13.9
6,Cc1ccc(C(C(=O)N(C)CCc2cn[nH]c2)N(C)C)cc1 (configuration not stated),51.1
7,Cc1cnc(NC(=O)c2ccc(C3CCCN3CC(C)C)s2)s1 (configuration not stated),64
8,Cc1ccc(CNC(=O)CN(CCC(N)=O)c2ccc(F)cc2)cc1,16
9,Cc1nn(CC(=O)N2CCC3(CN(C)C(=O)O3)C2)c(=O)c2ccccc12 (configuration not stated),15.4
10,CCCc1n[nH]c(=O)n1Cc1ccc(OC)cc1,-32.6
11,COc1ccc(C(CNC(=O)NCc2csc(C)n2)N(C)C)cc1 (configuration not stated),23.5
12,CN(C1CCN(c2ccccn2)CC1)S(=O)(=O)N1CCOCC1,55.4
13,CN(C)C[C@@H]1CN(C2CCN(c3ccc(Cl)cc3)CC2)C[C@@H]1CO,-86.5
14,CS(=O)(=O)c1cn[nH]c1C1CCCCN1C(=O)c1cnccn1 (configuration not stated),-21.4
15,CN(Cc1cn2c(n1)CN(CC1CC1)CC2)Cc1ccco1,8.53
16,O=c1cc(Cn2cncn2)nc2n1CCCN(CCN1CCCC1)C2,16.6
17,CCOCC1CN(C(=O)COc2ccccc2C)Cc2ncn(C)c21 (configuration not stated),24.6
18,c1cnn(-c2ccc(CCNC3CCN(C4CC4)C3)cc2)c1 (configuration not stated),14.2
19,COCc1ccccc1CNc1nnc(C)c(C)c1C#N,22.9
20,O=S(=O)(c1cccc(F)c1)N1CCCCC1c1ccn[nH]1 (configuration not stated),27.8
21,Cc1cc(N2CCC(c3n[nH]c4nccnc34)CC2)ncn1,58.1
22,CCN(CC)C(=O)c1ccn(COc2c(Cl)cccc2Cl)n1,20.9

row,Compound,INHIBITION [%]
1,CN1C(=O)C(c2cccnc2)CC12CCN(CCO)CC2 (configuration not stated),-7.24
2,CCOCC1CN(C(=O)Cc2ccccn2)Cc2c1cnn2CC (configuration not stated),42.7
3,O=C(c1cc2c(s1)CCC2)N1CCCC1Cn1cccn1 (configuration not stated),-18.8
4,O=C(NCc1ccco1)[C@H]1CC[C@@H]2[C@@H](CCN2c2ncc(F)cn2)O1,38.1
5,COc1ccc(C2CCCN2S(=O)(=O)N(C)C)cc1 (configuration not stated),-45.2
6,CC(C)c1nc(CS(=O)(=O)Cc2noc(C3CC3)n2)cs1,47.6
7,CCOC(=O)CNC(=O)N1CCOC(Cc2ccc(OC)cc2)C1 (configuration not stated),-17.4
8,O=C1CCC2(CCN(Cc3ncccn3)CC2)CN1CCCO,-33.5
9,CCS(=O)(=O)N1CCC(NC(=O)c2cc(C(C)C)ccc2O)CC1,-7.1
10,NC1CCCN(Cc2cccc(C(F)(F)F)c2)C1=O (configuration not stated),57.2
11,CSc1ncccc1C(=O)N1C[C@@H]2CC[C@H]1CN(C(=O)N(C)C)C2,30.3
12,Cc1cc2c(cc1Cl)C=CC1(CCN(CC(=O)N3CCCC3)CC1)O2,85.5
13,CC(C)c1nnc(NC(=O)CCC(=O)NCC2CCCO2)s1 (configuration not stated),52.5
14,CN(C)CCOCC1CN(CC2CCOCC2)Cc2nnn(C)c21 (configuration not stated),13
15,Cc1noc(-c2ccc(N(C)Cc3ccncn3)nc2)n1,26.4
16,CC(C)CC(NC(=O)c1ccco1)c1nc2cccnc2n1C (configuration not stated),48
17,Cc1cc(C(F)F)nn1CC(=O)NCc1nccn1C,8.32
18,CCn1ccnc1CNCC(c1ccc(C)s1)N1CCOCC1 (configuration not stated),60.3
19,CCN1CCOCC2(CCCN(C(=O)c3cnccn3)C2)C1 (configuration not stated),-8.51
20,Cc1cccc(C(C(=O)NC(C)(C)CN2CCCC2)N(C)C)c1 (configuration not stated),-13.2
21,CC(C)n1c(=O)[nH]c2cn(-c3ccc(Cl)cc3)c(=O)n21,-10.1
22,CS(=O)(=O)N1CCC2(COCc3cnc(-c4ccccc4)nc32)C1 (configuration not stated),-69.9

row,Compound,INHIBITION [%]
1,CCOc1cc(C)nc(N2CCN(C(=O)c3ccncc3)CC2)n1,33.8
2,CC(=O)NC1CCN(C(=O)Nc2cccc(C(F)(F)F)c2)CC1,27.9
3,Clc1cccc2c1CCN(Cc1nc(CC3CC3)no1)C2,50.5
4,CC(C)c1ccc(NS(=O)(=O)C=c2[nH]c(=O)n3cccc3c2=O)cc1,-26.1
5,CC(C)CN1CCC2(CC(C(=O)NCc3cccnc3)=NO2)C1 (configuration not stated),-11.6
6,CCOC(=O)N1CCN(c2nc(NC3CC3)c3ccccc3n2)CC1,52.3
7,Cc1nc(CN2CCCC(NCc3ccc4ccccc4c3)C2)no1 (configuration not stated),41.5
8,Cc1nc(NCc2nncn2C2CC2)c2c(CC(C)C)csc2n1,45.4
9,COc1c(CNC2CCc3c(Cl)cccc32)c(C)nn1C (configuration not stated),36.3
10,CCC(Nc1nc(C(F)(F)F)nc2ccccc12)C(=O)O (configuration not stated),-21.3
11,N#Cc1ccc(NC2CCN(c3ncccn3)CC2)cc1C(F)(F)F,68.2
12,O=C(c1cccc(F)c1)N(CCCO)S(=O)(=O)c1cccs1,-38.8
13,CC(O)c1cn(Cc2ccc(F)cc2)nn1 (configuration not stated),23.6
14,OC1CCN(c2nc(-c3ccccc3)no2)CC1,-3.74
15,CCc1nc(C(=O)N2CC(C)CN(C)c3ccccc32)c[nH]1 (configuration not stated),-15
16,CC(=O)N(C)C1CCN(C(=O)NCCc2cc(F)ccc2F)CC1,-6.67
17,Cc1cc(C(=O)N[C@H]2CN(CCO)C[C@@H]2C2CC2)sc1C,44
18,CNC(=O)CCN(C)CC1(c2ccc(Br)cc2)CC1,-0.532
19,O=C(C1CCOCC1)N1CCOCC(Cc2ncccn2)C1 (configuration not stated),19.3
20,CCO[C@@H]1CO[C@@]2(CCCN(C(=O)COc3ccccc3OC)C2)C1,15.8
21,CN(CC1(O)CCN(c2ccccn2)C1)C(=O)Cc1ccsc1 (configuration not stated),46
22,CCS(=O)(=O)N1Cc2ccccc2CC1C(=O)OCc1c(C)noc1C (configuration not stated),-16.3

row,Compound,INHIBITION [%]
1,CN(C)C(=O)[C@@H]1C[C@@H]2CCN(Cc3ccc4c(c3)OCO4)C[C@@H]2O1,13.1
2,CC(C)c1ccc(OCCNC(=O)c2ccoc2)cc1,87.1
3,CCc1nc2n(n1)CC(NCc1cnc(-c3ccccc3)nc1)CC2 (configuration not stated),31.9
4,Cc1nc(C)c(C(=O)NCc2nc3cccc(C)c3n2C)o1,88.8
5,CC(C)(N)CNS(=O)(=O)Cc1cccc2cccnc12,2.66
6,COCCNC(=O)[C@H]1C[C@@H]2CCN(Cc3ccncc3)C[C@H]2O1,-1.36
7,Cn1ncc2c1CCCC2NCc1cccnc1 (configuration not stated),3.3
8,CC1CN(CC2CCCCC2)CCN1c1ccc2nncn2n1 (configuration not stated),89.3
9,COc1ccc(C)cc1C(C)NCc1cccn1C (configuration not stated),-40.7
10,CC1CCN(C(=O)C2(Cc3cc(C4CCOC4)no3)CCNCC2)CC1 (configuration not stated),32.3
11,Cc1nc(CN2CCO[C@H]3[C@H](OCC(=O)N(C)C)CC[C@@H]32)cs1,10.6
12,c1cc2c(cc1Cn1cc(C3CCOC3)nn1)CCCO2 (configuration not stated),46.7
13,COc1cccc(-n2nnc(C(=O)N3CCN(C)CC3C)c2C)c1 (configuration not stated),68.3
14,N#CC1(C(=O)N2CCOC(c3ccc(F)cc3)C2)CCCCC1 (configuration not stated),-14.2
15,OCCN1CCC2(CCc3cc(-c4ccoc4)ccc32)CC1,28.2
16,Cc1cc(C(=O)NCCN2CCCCCC2)nn1C(C)(C)C,76.6
17,CN(CC(=O)N1CCN(c2cnccn2)CC1)c1ccc(Cl)cn1,-1.38
18,CC(C)(CNC(=O)COc1cccc(F)c1)C(N)=O,46.75
19,Cc1cc(CNc2ccc3nc(C)sc3c2)no1,-4.33
